The values below come from PubChem BioAssay.

Molecules are shown by their SMILES.

For this experiment, the target named is Calmodulin-1 (Homo sapiens) (UniProt P0DP23). Description: small molecules binding Ca-loaded calmodulin-1 – biochemical, small-molecule microarray, Cy5-labelled CALM1, plus calcium, artefact control for SMM control-protein annotation, profiling panel (AID 1112).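 Note: score merges spot fluorescence with signal to noise from triplicate slides.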 The note with it: Cy5-CALM1 binding fluorescence, higher = more signal.
Turning to `CCOC(=O)C1=CCC(c2ccco2)N(S(=O)(=O)c2ccc(C)cc2)C1` (configuration not stated), the composite z-score was 0.0331.

As to `COCCOC(=O)N1C(=O)[C@@]2(c3cc(C#CCC(C(=O)OC)C(=O)OC)ccc31)[C@H](C(=O)NC[C@H](O)c1ccccc1)[C@H]1C(=O)O[C@H](c3ccccc3)[C@H](c3ccccc3)N1[C@@H]2c1ccc(OCCO)cc1`, the composite z-score was -0.0628.

Regarding `CCCNC(=O)[C@@]1(Sc2ccc(C)cc2)CC(=O)N(C(C)C)[C@@H]1c1ccc(CO)cc1I`, the composite z-score is 0.944.

Consider `COC(=O)[C@@]1(Cc2ccc(F)cc2)[C@H]2c3cc(C(=O)N4CCCC4)n(C)c3C[C@H]2CN1C(=O)c1ccccc1`, for which the composite z-score turned out to be 1.11. For the compound `O=C1O[C@H](c2ccccc2)[C@H](c2ccccc2)N2[C@H]1[C@@H](C(=O)N1CCCCCCC1)[C@]1(C(=O)Nc3ccc(C#CC4(O)CCCCCC4)cc31)[C@H]2c1ccc(O)cc1`, the composite z-score stood at 1.19. With `O=C1O[C@H](c2ccccc2)[C@H](c2ccccc2)N2[C@H]1[C@@H](C(=O)O)[C@]1(C(=O)Nc3ccc(C#CC4(O)CCCCCC4)cc31)[C@H]2c1ccc(O)cc1` the figure was 0.431. Turning to `COCCOC(=O)N1C(=O)[C@@]2(c3ccccc31)[C@H](c1ccccc1OCCO)N1[C@H](c3ccccc3)[C@H](c3ccccc3)OC(=O)[C@H]1[C@@H]2C(N)=O`, the composite z-score was determined as 0.208. For the compound `NC(=O)[C@@H]1[C@H]2C(=O)O[C@H](c3ccccc3)[C@H](c3ccccc3)N2[C@H](c2ccc(OCCO)cc2)[C@@]12C(=O)Nc1ccc(C#CCCO)cc12`, the composite z-score was 0.209.

For `Cc1cccc([C@H]2C[C@H]3C(Br)=C[C@@H]2C(=O)[C@]32CO2)c1`, the composite z-score was -0.41.

With `COc1ccc(C#Cc2ccc3c(c2)[C@]2(C(=O)N3)[C@H](C(=O)Nc3nc4ccccc4s3)[C@H]3C(=O)O[C@H](c4ccccc4)[C@H](c4ccccc4)N3[C@@H]2c2ccccc2OCCO)cc1`, the composite z-score amounted to 0.436. Take `C=CCNC(=O)[C@@H]1[C@H]2C(=O)O[C@H](c3ccccc3)[C@H](c3ccccc3)N2[C@H](c2ccc(OCCO)cc2)[C@@]12C(=O)N(C(=O)OCCOC)c1ccc(C#CCCO)cc12`: the composite z-score is -0.381.

Regarding `COCC(=C=CC[C@@H](O)c1cccc(OCCO)c1)CCO`, the composite z-score is 0.281. `COCCOC(=O)N1C(=O)[C@@]2(c3cc(C#CC4(O)CCCCCC4)ccc31)[C@H](C(=O)N1CCN(c3ncccn3)CC1)[C@H]1C(=O)O[C@H](c3ccccc3)[C@H](c3ccccc3)N1[C@@H]2c1ccccc1OCCO`: the composite z-score is 0.0618. As for `[N-]=[N+]=Nc1ccccc1C[C@]1(C(=O)O)N=C(c2ccc(OCCCO)cc2)O[C@H]1c1ccccc1N=[N+]=[N-]`, the composite z-score came out at 0.923.

For `NC(=O)NCC#Cc1ccc2c(c1)[C@]1(C(=O)N2)[C@H](C(=O)N2CCN(c3ncccn3)CC2)[C@H]2C(=O)O[C@H](c3ccccc3)[C@H](c3ccccc3)N2[C@@H]1c1ccc(OCCO)cc1`, the composite z-score worked out at 0.514. `CN(C)C(=O)[C@@]1(Cc2ccccc2)COC(c2ccc(OCCCO)cc2)=N1`: the composite z-score came out at 0.369. The same measure for `CCN(CC)c1ccc(N2CC=CC34O[C@@H]5C=CCCOC(=O)C5[C@H]3C(=O)N(CCO)[C@@H]4C2=O)cc1` (some centres not stated): -0.183. Consider `C[C@@H]1ON(c2ccc(I)cc2)[C@H](c2ccc(OC(=O)OC(C)(C)C)cc2)[C@H]1C(=O)N1C(=O)OC[C@H]1Cc1ccccc1`, for which the composite z-score is -0.502. Regarding `COc1cc(CO)cc(I)c1O[C@H]1C=C(C(=O)NCCO)C[C@@H](NCC2CCCCC2)[C@@H]1O`, the composite z-score was -0.197. On to `C=CCNC(=O)[C@@H]1[C@H]2C(=O)O[C@H](c3ccccc3)[C@H](c3ccccc3)N2[C@H](c2ccc(O)cc2)[C@@]12C(=O)Nc1ccc(C#CCC(C(=O)OC)C(=O)OC)cc12`, for which the composite z-score was found to be 0.0221. As for `CCOC(=O)C1=C[C@@H](c2ccccc2)N(S(=O)(=O)c2ccc(C)cc2)[C@H]1c1ccccc1`, the composite z-score was 0.209. Take `[N-]=[N+]=NC[C@H](Cc1ccccc1)NC(=O)c1ccccc1`: the composite z-score was -0.203. Take `COc1ccc(C(O)C2C=CC3C(=O)N(c4ccccc4)C(=O)C3N2Nc2ccccc2F)cc1` (configuration not stated): the composite z-score was 0.062. Regarding `C#C[C@@H](CC)O[Si](C#CCCCC#N)(C(C)C)C(C)C`, the composite z-score was -0.104. For the compound `CCCCCCCCCCC(O)C1C=CC2C(=O)N(C)C(=O)C2N1Nc1cc(OC)c(OC)c(OC)c1` (configuration not stated), the composite z-score was 1.39. Turning to `C=C[C@H](C)[C@H](OC(=O)Nc1ccc(OC)cc1)c1ccc(OCCO)cc1`, the composite z-score is -0.0296. Take `COCCOC(=O)N1C(=O)[C@@]2(c3cc(C#CC4(O)CCCCCC4)ccc31)[C@H](c1ccc(OCCO)cc1)N1[C@H](c3ccccc3)[C@H](c3ccccc3)OC(=O)[C@H]1[C@@H]2C(=O)Nc1nc2ccccc2s1`: the composite z-score came to 0.249.
